Results with a measured potency or affinity are listed apart. Records with an inconclusive call do not appear. The source made the active and inactive calls. The rule behind the calls is not given here.
How the values were obtained:
[1] = IGROV1 cell killing – plate reader, dry powder samples, PAX8 inhibitor project, dose response (AID 743043);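 note: more negative means fewer viable cells or more cytotoxicity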
[2] = toxicity toward immortalized ovarian surface epithelium – cell-based, plate reader, dry powder samples, cytotoxicity control for PAX8 inhibitor project, dose response (AID 743045);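 note: more negative values mean more cell killing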

## O=C(N1CCCCC1)[C@@]1(CCS(=O)(=O)c2ccccc2)N=C(c2ccc(OCCCO)cc2)O[C@H]1c1ccccc1
[1]
  outcome: inactive
[2]
  outcome: inactive

— PubChem BioAssay
